Binding signal data for 26 sequences are collected here from paper doi:10.1101/2024.03.05.583629.

One test deals with pT7_6His-AlfaTag-HOXD13 (human, UniProt P35453 263-343). Briefly: PADIT-seq. The note with it: dsDNA, one strand shown.
The next test has as its target pT7_6His-AlfaTag-ZIF268 (human, UniProt P18146 335-423). Briefly: PADIT-seq. The note with it: dsDNA, one strand shown.

Sequence of pT7_6His-AlfaTag-HOXD13 (P35453 263-343): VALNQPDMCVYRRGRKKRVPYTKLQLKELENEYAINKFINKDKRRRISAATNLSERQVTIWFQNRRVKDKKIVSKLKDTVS

As to “CTCGAGGATATCAAGATCTGGCCTCGGCTTTTTATTTGGAACCTCTAGCTAGCCGACTCACTATAGGGATAATCGCCCTGAGCAAAGACC”, the binding signal with pT7_6His-AlfaTag-HOXD13 was found to be 2.91 ± 0.0833 log2FC; in the test with pT7_6His-AlfaTag-ZIF268 it was 0.188 ± 0.0912 log2FC.
For “CTCGAGGATATCAAGATCTGGCCTCGGCGGGTTAAAAGGAACCTCTAGCTAGCCGACTCACTATAGGGATAATCGCCCTGAGCAAAGACC” the same measures were 0.632 ± 0.0825 log2FC and 0.0267 ± 0.0801 log2FC.
For “CTCGAGGATATCAAGATCTGGCCTCGGCGCGGATGCGGGAACCTCTAGCTAGCCGACTCACTATAGGGATAATCGCCCTGAGCAAAGACC” the same measures were 0.465 ± 0.106 log2FC and 0.109 ± 0.102 log2FC.
Turning to “CTCGAGGATATCAAGATCTGGCCTCGGCCTTTGGGCGGGAACCTCTAGCTAGCCGACTCACTATAGGGATAATCGCCCTGAGCAAAGACC”, the binding signal in the test with pT7_6His-AlfaTag-HOXD13 is -0.932 ± 0.115 log2FC; with pT7_6His-AlfaTag-ZIF268, 0.262 ± 0.0913 log2FC.
Taken in the same sequence, the figures for “CTCGAGGATATCAAGATCTGGCCTCGGCGCAGTAAAAGGAACCTCTAGCTAGCCGACTCACTATAGGGATAATCGCCCTGAGCAAAGACC” were 2.28 ± 0.0773 log2FC and 0.0357 ± 0.0818 log2FC.
For “CTCGAGGATATCAAGATCTGGCCTCGGCTCTATAAAAGGAACCTCTAGCTAGCCGACTCACTATAGGGATAATCGCCCTGAGCAAAGACC”, the binding signal with pT7_6His-AlfaTag-HOXD13 was determined as 2.9 ± 0.0831 log2FC; in the test with pT7_6His-AlfaTag-ZIF268, 0.0429 ± 0.0922 log2FC.
For “CTCGAGGATATCAAGATCTGGCCTCGGCCGCCCATGCGGAACCTCTAGCTAGCCGACTCACTATAGGGATAATCGCCCTGAGCAAAGACC”, the binding signal with pT7_6His-AlfaTag-HOXD13 is -0.953 ± 0.115 log2FC; in the test with pT7_6His-AlfaTag-ZIF268, 0.0314 ± 0.091 log2FC.
On to “CTCGAGGATATCAAGATCTGGCCTCGGCCGCCACCGCGGAACCTCTAGCTAGCCGACTCACTATAGGGATAATCGCCCTGAGCAAAGACC”, for which the binding signal with pT7_6His-AlfaTag-HOXD13 is -0.959 ± 0.127 log2FC; in the test with pT7_6His-AlfaTag-ZIF268 it was 0.142 ± 0.0977 log2FC.
For “CTCGAGGATATCAAGATCTGGCCTCGGCAACCTAAAAGGAACCTCTAGCTAGCCGACTCACTATAGGGATAATCGCCCTGAGCAAAGACC” the same measures were -0.715 ± 0.12 log2FC and 0.113 ± 0.099 log2FC.
For “CTCGAGGATATCAAGATCTGGCCTCGGCGACATAAAAGGAACCTCTAGCTAGCCGACTCACTATAGGGATAATCGCCCTGAGCAAAGACC”, the binding signal was 1.3 ± 0.0763 log2FC in the test with pT7_6His-AlfaTag-HOXD13 and 0.00765 ± 0.0777 log2FC with pT7_6His-AlfaTag-ZIF268.
Taken in the same sequence, the figures for “CTCGAGGATATCAAGATCTGGCCTCGGCTATTGGGCGGGAACCTCTAGCTAGCCGACTCACTATAGGGATAATCGCCCTGAGCAAAGACC” were -0.163 ± 0.106 log2FC and 0.205 ± 0.0951 log2FC.
With “CTCGAGGATATCAAGATCTGGCCTCGGCCCCCTAAAAGGAACCTCTAGCTAGCCGACTCACTATAGGGATAATCGCCCTGAGCAAAGACC”, the binding signal with pT7_6His-AlfaTag-HOXD13 was 0.578 ± 0.0983 log2FC; with pT7_6His-AlfaTag-ZIF268 it was 0.267 ± 0.0922 log2FC.
For “CTCGAGGATATCAAGATCTGGCCTCGGCCTTTTACGAGGAACCTCTAGCTAGCCGACTCACTATAGGGATAATCGCCCTGAGCAAAGACC” the same measures were 3.52 ± 0.0778 log2FC and 0.0308 ± 0.0876 log2FC.
For “CTCGAGGATATCAAGATCTGGCCTCGGCGTTTTATGCGGAACCTCTAGCTAGCCGACTCACTATAGGGATAATCGCCCTGAGCAAAGACC” the same measures were 2.07 ± 0.0741 log2FC and 0.0171 ± 0.08 log2FC.
Taken in the same sequence, the figures for “CTCGAGGATATCAAGATCTGGCCTCGGCTCGGTAAAAGGAACCTCTAGCTAGCCGACTCACTATAGGGATAATCGCCCTGAGCAAAGACC” were 0.426 ± 0.0878 log2FC and 0.074 ± 0.0831 log2FC.
On to “CTCGAGGATATCAAGATCTGGCCTCGGCTTTTTAGAGGGAACCTCTAGCTAGCCGACTCACTATAGGGATAATCGCCCTGAGCAAAGACC”, for which the binding signal with pT7_6His-AlfaTag-HOXD13 was found to be 1.39 ± 0.106 log2FC; in the test with pT7_6His-AlfaTag-ZIF268 it was 0.141 ± 0.108 log2FC.
For “CTCGAGGATATCAAGATCTGGCCTCGGCTTTTTACCTGGAACCTCTAGCTAGCCGACTCACTATAGGGATAATCGCCCTGAGCAAAGACC” the same measures were -0.185 ± 0.138 log2FC and 0.019 ± 0.125 log2FC.
For the sequence “CTCGAGGATATCAAGATCTGGCCTCGGCCTTTTAGTGGGAACCTCTAGCTAGCCGACTCACTATAGGGATAATCGCCCTGAGCAAAGACC”, the binding signal with pT7_6His-AlfaTag-HOXD13 is 1.46 ± 0.0766 log2FC; with pT7_6His-AlfaTag-ZIF268, 0.00894 ± 0.0794 log2FC.
Consider “CTCGAGGATATCAAGATCTGGCCTCGGCTTTTTACCAGGAACCTCTAGCTAGCCGACTCACTATAGGGATAATCGCCCTGAGCAAAGACC”, for which the binding signal with pT7_6His-AlfaTag-HOXD13 turned out to be 0.621 ± 0.101 log2FC; in the test with pT7_6His-AlfaTag-ZIF268, 0.0254 ± 0.098 log2FC.
For “CTCGAGGATATCAAGATCTGGCCTCGGCGTTTTAGCAGGAACCTCTAGCTAGCCGACTCACTATAGGGATAATCGCCCTGAGCAAAGACC” the same measures were 0.799 ± 0.115 log2FC and 0.0694 ± 0.112 log2FC.
Taken in the same sequence, the figures for “CTCGAGGATATCAAGATCTGGCCTCGGCGCGTGGTACGGAACCTCTAGCTAGCCGACTCACTATAGGGATAATCGCCCTGAGCAAAGACC” were -0.921 ± 0.116 log2FC and 0.427 ± 0.0903 log2FC.
As to “CTCGAGGATATCAAGATCTGGCCTCGGCGCGCAGGCGGGAACCTCTAGCTAGCCGACTCACTATAGGGATAATCGCCCTGAGCAAAGACC”, the figures for the binding signal in the test with pT7_6His-AlfaTag-HOXD13 and with pT7_6His-AlfaTag-ZIF268 were -1.07 ± 0.126 log2FC and 0.339 ± 0.0965 log2FC, respectively.
On to “CTCGAGGATATCAAGATCTGGCCTCGGCCTTTTAAAAGGAACCTCTAGCTAGCCGACTCACTATAGGGATAATCGCCCTGAGCAAAGACC”, for which the binding signal amounted to 2.5 ± 0.0673 log2FC with pT7_6His-AlfaTag-HOXD13 and 0.098 ± 0.0706 log2FC with pT7_6His-AlfaTag-ZIF268.
For the sequence “CTCGAGGATATCAAGATCTGGCCTCGGCATTTTACGGGGAACCTCTAGCTAGCCGACTCACTATAGGGATAATCGCCCTGAGCAAAGACC”, the figures for the binding signal with pT7_6His-AlfaTag-HOXD13 and with pT7_6His-AlfaTag-ZIF268 were 3.18 ± 0.0854 log2FC and 0.0766 ± 0.0939 log2FC, respectively.
For the sequence “CTCGAGGATATCAAGATCTGGCCTCGGCGACCCACGCGGAACCTCTAGCTAGCCGACTCACTATAGGGATAATCGCCCTGAGCAAAGACC”, the binding signal in the test with pT7_6His-AlfaTag-HOXD13 was -1.05 ± 0.109 log2FC; with pT7_6His-AlfaTag-ZIF268, 0.214 ± 0.0833 log2FC.
For “CTCGAGGATATCAAGATCTGGCCTCGGCCGCCCATCCGGAACCTCTAGCTAGCCGACTCACTATAGGGATAATCGCCCTGAGCAAAGACC” the same measures were -1.06 ± 0.122 log2FC and 0.00306 ± 0.0965 log2FC.
